Molecules are shown by their SMILES. Where “and” joins values, the source holds several entries; their conditions need not be identical. Identical values can stand only once. Screen size: about 16,000 compounds; about 5,700 (36%) were called active. Not shown: some 24% with an inconclusive outcome. The call rests on the fitted dose curve; in most records, active means well fitted curve in the direction sought with a large enough effect; inconclusive means small, poorly fitted or top-dose-only effect, or effect the other way; inactive means no such curve, though single readings can be large or run the other way. Some of the results follow.

For orientation: AC50 means the midpoint of the concentration-response curve, whichever way the signal moves.
On the % scale 0 is the no-effect control and ±100 the full control effect.

Chain of Cytochrome P450 1A2 (Homo sapiens) (P05177 whole entry, looked up): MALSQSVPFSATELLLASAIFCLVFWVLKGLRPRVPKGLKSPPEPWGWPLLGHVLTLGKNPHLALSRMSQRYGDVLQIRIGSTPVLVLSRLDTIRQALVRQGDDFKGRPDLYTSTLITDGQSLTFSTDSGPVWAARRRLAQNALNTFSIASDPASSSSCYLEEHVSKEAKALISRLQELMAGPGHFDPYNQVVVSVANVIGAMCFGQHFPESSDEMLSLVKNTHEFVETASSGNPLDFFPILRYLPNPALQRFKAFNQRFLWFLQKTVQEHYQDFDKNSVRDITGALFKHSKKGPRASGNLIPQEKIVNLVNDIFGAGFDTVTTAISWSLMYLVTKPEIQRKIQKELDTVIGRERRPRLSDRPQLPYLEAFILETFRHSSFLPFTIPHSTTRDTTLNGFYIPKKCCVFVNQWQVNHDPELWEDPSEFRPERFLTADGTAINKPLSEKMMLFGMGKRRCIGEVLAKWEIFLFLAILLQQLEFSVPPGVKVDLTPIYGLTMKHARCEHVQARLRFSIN

This experiment has as its target Cytochrome P450 1A2 (Homo sapiens) (UniProt P05177). Description: Cytochrome panel assay with activity outcomes. The settings on record: recombinant CYP, pro-luciferin dealkylation, luminescence, p450-cyp1a2; series mostly up to 57.1 µM.
With `Cc1ccc(C(=O)NCCNC(=O)CN2CCOCC2)cc1`, the AC50 result was “inactive”.
Same read-out and setting: the entry for `CCCOc1ccc(CSC(CC(=O)O)C(=O)O)cc1` (configuration not stated) is “inactive”.
On the same count and under the same terms, the figure for `N=C(N)SCc1nc2ccccc2c(=O)n1-c1ccccc1Cl` is 1260 nM (active).
The same measure, in the same setting: to `COc1ccc(C=Nc2c(O)ccc3ccccc23)cc1OC` belongs 251 nM (active).
For `Cn1c(CNS(=O)(=O)c2ccc(Cl)cc2)n[nH]c1=S`, the AC50 result is “inactive”.
The same measure, in the same setting: the figure for `O=C1CCC(c2ccccc2)=NN1c1nc2ccccc2s1` is 398 nM (active); for `N#Cc1cccc(-c2cncnc2-n2ccnc2)c1` it is 15800 nM (active); for `COc1ccccc1-c1cncnc1-n1ccnc1` it is 12600 nM (active).
Still for that read-out and setting: to `COc1cccc(-c2cncnc2-n2ccnc2)c1` belongs 100 nM (active); to `c1cncc(-c2cncnc2-n2ccnc2)c1`, 20000 nM (active).
For `CCN1CCCC1CNC(=O)C(=O)Nc1ccccc1OC` (configuration not stated), the AC50 result was “inactive”.
Same read-out and setting: to `Cc1ccc(-c2c3c(nc4sc(C(N)=O)c(N)c24)CCC3)cc1` belongs 3550 nM (active).
For the compound `c1ccc(Nc2ncnc3ccc(-c4ccoc4)cc23)cc1`, the concentration at half-maximal activity (AC50) was 1580 nM (active).
With `Cc1cc(C)nc(NC(=O)/C=C/c2ccc(Cl)cc2Cl)c1`, the concentration at half-maximal activity (AC50) is 3160 nM (active).
The same measure, in the same setting: the figure for `COc1cccc(-c2cc(N(C)Cc3ccco3)ncn2)c1` is 794 nM (active).
On to `Cc1cc(NC(=O)CSc2nc3ccccc3c(=O)n2CCCC(=O)NCc2ccco2)n[nH]1`, for which the AC50 result was “inactive”.
For the compound `CCC(=O)N(Cc1ccco1)c1nc(-c2ccccc2)cs1`, the AC50 is 1260 nM (active).
As to `Cc1cccc(C(=O)NC2CCN(C(=S)NCc3ccco3)CC2)c1`, the AC50 result is “inactive”.
Same read-out and setting: to `O=C(Cn1nnc2ccccc21)N1CCCCC1` belongs “inactive”; to `CC(/C=C/c1ccccc1)=N/NC(=O)CNC(=O)c1ccc2c(c1)OCO2`, 2240 nM (active); to `CC(C)OP(=O)(OC(C)C)C(NC(=O)c1ccc(Br)cc1)c1ccccc1` (configuration not stated), “inactive”.
On to `CCOc1c2ccc(C(=O)NCCCCc3ccccc3)cc2nn1C`, for which the concentration at half-maximal activity (AC50) was 2510 nM (active).
Turning to `COc1ccc(C2C(=O)N(CCc3ccccc3)CC(=O)N2C2CCCC2)cc1` (configuration not stated), the AC50 result was “inactive”.
For the compound `O=C(O)c1ccccc1/C=N\N=C1c2ccccc2-c2ccccc21`, the half-maximal activity concentration (AC50) is 316 nM (active).
Take `Cc1cccc(CNc2nc(-c3ccoc3)nc3ccccc23)c1`: the AC50 is 1260 nM (active).
For the compound `CCn1c(C)cc(/C=C2\NC(=O)N(Cc3ccc(Cl)cc3)C2=O)c1C`, the half-maximal activity concentration (AC50) is 355 nM (active).
On the same count and under the same terms, the entry for `COc1ccc(/C=C2\CCCC3C2=NN(C(=O)c2ccco2)C3c2ccc(OC)c(OC)c2)cc1OC` (configuration not stated) is “inactive”; for `CC(N)=O` it is “inactive”.
Still for that read-out and setting: to `O=C(Nc1cnc2ccccc2c1)c1cccc(-n2cnnn2)c1` belongs 12600 nM (active); to `COc1cccc(N2CCN(C(=S)Nc3cccc(C)c3)CC2)c1`, “inactive”.
Still for that read-out and setting: to `O=C1C=C(NCCN2CCOCC2)CC(c2ccccc2)C1` (configuration not stated) belongs “inactive”; to `O=C(Cn1cnc([N+](=O)[O-])n1)N/N=C/c1ccccc1O`, 4470 nM (active).
Regarding `COC(=O)/C=C\CCc1coc(/C=C\CNC(=O)OC)n1`, the activity, negative = inhibition is 2.69% [at 11.4 µM] (inactive).
For the compound `COCC(=O)N1CCC[C@@]2(CCN(C(=O)Nc3cccc(F)c3)C2)C1`, the AC50 entry was “inactive”.
With `O=[N+]([O-])C(/C=C(\Cl)[N+](=O)[O-])=C1N(Cc2ccc(Cl)nc2)CCN1Cc1ccc(Cl)nc1`, the AC50 result is “inactive”.
Take `CC(C)CC(=O)N[C@H](C(=O)N[C@H](C(=O)N[C@@H](CC(C)C)[C@H](O)CC(=O)N[C@@H](C)C(=O)N[C@@H](CC(C)C)[C@H](O)CC(=O)O)C(C)C)C(C)C`: the AC50 result is “inactive”.
Regarding `CN(C)c1ncc2nc(-c3cc(F)cc(F)c3)c(=O)n(CCc3ccccc3)c2n1`, the AC50 entry is “inactive”.
Same read-out and setting: the figure for `COc1ccccc1CCn1c(=O)c(-c2cccc(F)c2)nc2cncnc21` is 1580 nM (active); for `COc1ccccc1CCn1c(=O)c(-c2cc(F)cc(F)c2)nc2cncnc21` it is 1580 nM (active).
On the same count and under the same terms, to `COc1ccc(NC(=O)N2CC[C@@]3(CCCN(C(=O)c4cc(C(F)(F)F)cc(C(F)(F)F)c4)C3)C2)cc1` belongs “inactive”; to `CCN1CCc2c(sc(N)c2C(N)=O)C1`, “inactive”; to `O=[N+]([O-])c1cc(/C=N/N2CCN(C3c4ccccc4-c4ccccc43)CC2)ccc1Cl`, “inactive”.
Still for that read-out and setting: to `COc1ccc(N2CCN(Cc3nc4c(c(=O)[nH]c(=O)n4C)n3CCCc3ccccc3)CC2)cc1` belongs “inactive”; to `COc1cc(NC(=S)NC(=O)c2c(OC)cccc2OC)ccc1NC(=O)c1cccs1`, “inactive”; to `CC1CCCN(CCCNC(=O)C2CC(=O)N(c3ccc(F)c(Cl)c3)C2)C1` (configuration not stated), “inactive”.
As for `C/C(=N/NS(=O)(=O)c1ccc(C)cc1)P(=O)(O)O`, the activity, negative = inhibition was -10% [at 11.4 µM] (inactive).
Take `COc1ccc(C(=O)N2CCC[C@@]3(CCN(C(=O)Nc4cccc(C#N)c4)C3)C2)cc1`: the AC50 entry is “inactive”.
The same measure, in the same setting: to `CCCn1nc2cc(C(=O)NCc3ccc(C)cc3)ccc2c1OC` belongs 14100 nM (active).
For `COC(=O)C/C=C\[C@@H](C)[C@@H](/C=N\O[C@@H](C)c1cn([C@H](CO)Cc2ccccc2)nn1)NS(=O)(=O)c1ccc(C)cc1`, the activity, negative = inhibition is -0.854% [at 11.4 µM] (inactive) and -7.61% [at 11.4 µM] (inactive).
On to `C/C(=N/S(=O)(=O)c1ccc(Cl)c(Cl)c1)OCC(C)(C)C`, for which the activity, negative = inhibition was -4.08% [at 11.4 µM] (inactive).
With `O=C(O)[C@H](Cc1cc(I)c(O)c(I)c1)C1CCCCC1`, the activity, negative = inhibition is -8.77% [at 2.29 µM] (inactive).
As for `COc1ccc(C[C@@](C)(N)C(=O)O)cc1OC`, the activity, negative = inhibition was -5.47% [at 25.6 µM] (inactive).
For `O=C(O)c1ccc(Sc2nnnn2-c2ccccc2)c([N+](=O)[O-])c1`, the AC50 result is “inactive”.
With `O=C(O)[C@H](CCc1ccccn1)c1ccccc1`, the activity, negative = inhibition was -12.5% [at 11.4 µM] (inactive).
As to `CCn1cc(C(=O)N/N=C(/C)c2ccc(F)cc2)c(=O)c2cc(F)c(N3CCCC3)cc21`, the AC50 entry is “inactive”.
On to `Cn1c(=O)[nH]c2ncn(C)c2c1=O`, for which the AC50 entry is “inactive”.
The same measure, in the same setting: the figure for `COc1c(NC(C)=O)c2ccccc2c2ccccc12` is 398 nM (active).
Same read-out and setting: the entry for `CC(C)C(=O)NCCCc1ccccc1` is “inactive”; for `CCN(C(=O)CSc1nc2cc(C(=O)OC)ccc2c(=O)n1Cc1ccco1)c1cccc(C)c1` it is 2510 nM (active); for `Clc1ccc(-c2ccnc(Oc3cc(Cl)ccc3Cl)n2)cc1` it is 447 nM (active).
On to `CCN1CCN(c2nc3c(c(=O)[nH]c(=O)n3C)n2CCCSc2ncccn2)CC1`, for which the AC50 entry was “inactive”.
Turning to `CCCc1cc(=O)[nH]c(=S)[nH]1`, the AC50 result is “inactive”.
As to `S=C(S)NCCCn1ccnc1`, the half-maximal activity concentration (AC50) was 3160 nM (active).
The same measure, in the same setting: the figure for `Cc1cc(NC(=O)COc2ccc(Cl)cc2Cl)n(-c2ccccc2)n1` is 1780 nM (active); for `COC(=O)c1nn(-c2ccccc2)c(-c2ccccc2)c1C(=O)c1ccccc1` it is “inactive”; for `CN(C)S(=O)(=O)c1ccc(C(=O)Nc2ccc(CN3CCCC3)cc2)cc1` it is 25100 nM (active).
Same read-out and setting: to `Cc1cccc(C)c1NC(=O)CCN1C(=O)C2C3CCC(C3)C2C1=O` (configuration not stated) belongs “inactive”; to `CCCCn1nc2cc(C(=O)NCCCCc3ccccc3)ccc2c1OCC`, “inactive”.
Turning to `CCCCOC(OCCCC)[C@H](O)CSc1ccc2ccccc2c1`, the activity, negative = inhibition is -1.2% [at 11.4 µM] (inactive).
The same measure, in the same setting: the figure for `CO[C@H]1COC(=O)C/C=C\[C@@H](C)[C@H](OC)COC(=O)CCC[C@@H]1C` is -5.95% [at 11.4 µM] (inactive).
As to `CN1CCCN(S(=O)(=O)c2ccc3c(c2)OCCO3)CC1`, the AC50 result is “inactive”.
Regarding `CCOc1c2ccc(C(=O)NC3CCCc4ccccc43)cc2nn1C` (configuration not stated), the concentration at half-maximal activity (AC50) was 10000 nM (active).
On the same count and under the same terms, to `COc1ccc(CNc2nc3nc4c(c(=O)n3[nH]2)CCC4)cc1` belongs “inactive”; to `CCOc1c2ccc(C(=O)NCc3ccc(OC(F)(F)F)cc3)cc2nn1C`, 2820 nM (active); to `CCc1ccc(C(=O)COC(=O)C(Cc2ccccc2)NC(=O)C2CCC(C)CC2)cc1` (configuration not stated), “inactive”.
Take `CCCCCCCCCCCC1=C(O)C(=O)C=C(O)C1=O`: the AC50 entry is “inactive”.
Consider `C[C@H](N)C(=O)OC(C)(C)Cc1ccc(Cl)cc1`, for which the AC50 is 631 nM (active).
Regarding `C[C@H]1CCCC2(CC[N+](C)(CCC[N+](C)(C)C)CC2)C1` (some centres not stated), the activity, negative = inhibition is -9.21% [at 11.4 µM] (inactive).
For `O=c1cnc2cnc(Nc3ccccc3)nc2n1C1CC1`, the half-maximal activity concentration (AC50) was 631 nM (active).
Still for that read-out and setting: to `O=C1CCN(S(=O)(=O)c2ccccc2)N1` belongs “inactive”.
For the compound `COc1ccc(C2C(C#N)=C(N)OC3=C2C(=O)CC(C)(C)C3)c([N+](=O)[O-])c1OC` (configuration not stated), the AC50 result is “inactive”.
With `C=CC[C@@H]1C=C[C@H](O/N=C(\C)CCN2CCc3nc(CC)c(CC)cc3C2)[C@H](CO)O1`, the activity, negative = inhibition is -3.35% [at 11.4 µM] (inactive).
For `CC(C)CC(C(=O)NCC1CCCO1)N(C(=O)Cn1nnc(-c2ccc(F)cc2)n1)c1cccc(C(F)(F)F)c1` (configuration not stated), the AC50 entry is “inactive”.
As for `N/N=C1/c2ccccc2N[C@H]1OC(=O)Nc1cccc(Cl)c1`, the concentration at half-maximal activity (AC50) was 794 nM (active).
On to `CCc1ccc(NC(=O)CS(=O)CC(=O)NCCCc2ccccc2)cc1` (configuration not stated), for which the AC50 result was “inactive”.
The same measure, in the same setting: to `Cc1ccc(S(=O)(=O)c2c(C)nn(C(C)(C)C)c2OC(=O)c2cccs2)cc1` belongs “inactive”.
On the same count and under the same terms, to `Cn1c(=O)c(-c2ccc(F)c(F)c2)nc2cncnc21` belongs 158 nM (active); to `COC(=O)c1ccc(C(=O)OC)c(NC(=S)N2CCN(c3ccccc3)CC2)c1`, 4470 nM (active).
Consider `CCc1c(O)nc(SCC(=O)NC(C)(C)C)n(-c2ccccc2)c1=O`, for which the AC50 result was “inactive”.
For the compound `O=c1oc2cc(Oc3ccc(C(F)(F)F)cc3[N+](=O)[O-])ccc2c2c1CCCC2`, the AC50 result is “inactive”.
`CCC(NC(=O)Nc1cc(OC)c(OC)c(OC)c1)(C(F)(F)F)C(F)(F)F`: the AC50 entry was “inactive”.
On to `CC1(C)OC[C@@H]2O[C@H](n3cnc4c(N)nc(Cl)nc43)[C@@H](OS(C)(=O)=O)[C@@H]2O1`, for which the activity, negative = inhibition is -14.5% [at 2.29 µM] (inactive).

(Values after PubChem BioAssay AID1851 (National Center for Advancing Translational Sciences (NCATS), 2009).)
